Compound activity deposited in PubChem BioAssay by National Center for Advancing Translational Sciences (NCATS).
HT1080 IDH1KD tx = qHTS for induction of synthetic lethality in tumor cells producing 2HG: qHTS for the HT-1080-IDH1KD cell line | HT-1080 IDH1 knockdown viability, ATP luminescence, 48 h | Potency, µM (series often up to 46.1 µM), hits mostly cytotoxic | 360,000 compounds, 2% hits
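After a 2 h attachment period, IDH1KD HT-1080 cells took pin-transferred compound for 48 h at 37 °C; ATP-based luminescence after 10 min room-temperature reagent incubation reported viability.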
TDP1 cell noCPT = qHTS for Inhibitors of human tyrosyl-DNA phosphodiesterase 1 (TDP1): qHTS in cells in absence of CPT; DT40 Tdp1-/- hTDP1 cells, no CPT, ATP luminescence, 48 h; Potency, µM (series often up to 46.2 µM), usual class: inhibitors; 420,000 compounds, 15% hits; also: nearly all actives have a fitted effect of over 55% in size
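Readout: luminescence from CellTiter-Glo after 30 min in the dark at RT. Cells: DT40 Tdp1-/- with stable hTDP1, 400/well. Exposure: compounds alone, ≥48 hr, 37 °C.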
TDP1 cell CPT = qHTS for Inhibitors of human tyrosyl-DNA phosphodiesterase 1 (TDP1): qHTS in cells in presence of CPT. AID 686979, 2013. chicken DT40 Tdp1-/-;hTDP1 cells + 20 nM CPT, ATP luminescence, 48 h. Potency, µM (titrated, usually from 46.2 µM), usual class: inhibitors. 420,000 compounds, 12% hits; also: nearly all actives have a fitted effect of over 55% in size
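Chicken DT40 Tdp1-/- cells stably complemented with human TDP1 were seeded at 400 cells/well in medium containing 20 nM camptothecin, exposed to pin-transferred compounds, and grown at 37 °C for at least 48 hr. Viability was read as ATP luminescence.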
HT1080-NT tox = qHTS for induction of synthetic lethality in tumor cells producing 2HG: qHTS for the HT-1080-NT fibrosarcoma cell line; HT-1080-NT fibrosarcoma viability, CellTiter-Glo ATP luminescence, 48 h; 360,000 compounds, 1.6% hits; Potency, µM (titrated, usually from 46.1 µM), actives largely listed as cytotoxic;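 also: NT is the 2HG producing partner of a matched IDH1 knockdown line; nearly all actives have a fitted effect of over 55% in size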
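Luminescent CellTiter-Glo readout after 48 hours of compound exposure at 37 degrees C defined viability of HT-1080-NT cells. Activity was normalized to DMSO wells and cell-free media wells; concentration-response curves were fitted and assigned curve classes.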
IL-1B inflam inh = qHTS for Inhibitors of Inflammasome Signaling: IL-1-beta AlphaLISA Primary Screen; THP-1 LPS/ATP IL-1B secretion, AlphaLISA, 16 h; hits give low values; activity change, % at 57.5 µM; 360,000 compounds, 4.7% hits; AID 743279, 2014; in the data active = activity change below about -50%; inconclusive = mostly about -30% to -49%
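THP-1 cells pretreated 1 hr with compounds (up to 57.5 uM final), then stimulated with LPS (250 ng/mL final) plus ATP (1.25 mM final); secreted IL-1B measured by AlphaLISA after 16 hr, decreased signal indicating inhibition.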
ALOX12 inh = Primary qHTS assay for inhibitors of human arachidonate 12S-lipoxygenase (ALOX12): Round 2 | AID 1671190, 2021 | Polyunsaturated fatty acid lipoxygenase ALOX12 (Homo sapiens), P18054 | purified 12hLO, xylenol orange hydroperoxide absorbance | Potency, µM (titrated, usually from 108 µM), usual class: inhibitors | 580,000 compounds, 1.1% hits
Target sequence (P18054 whole entry, looked up): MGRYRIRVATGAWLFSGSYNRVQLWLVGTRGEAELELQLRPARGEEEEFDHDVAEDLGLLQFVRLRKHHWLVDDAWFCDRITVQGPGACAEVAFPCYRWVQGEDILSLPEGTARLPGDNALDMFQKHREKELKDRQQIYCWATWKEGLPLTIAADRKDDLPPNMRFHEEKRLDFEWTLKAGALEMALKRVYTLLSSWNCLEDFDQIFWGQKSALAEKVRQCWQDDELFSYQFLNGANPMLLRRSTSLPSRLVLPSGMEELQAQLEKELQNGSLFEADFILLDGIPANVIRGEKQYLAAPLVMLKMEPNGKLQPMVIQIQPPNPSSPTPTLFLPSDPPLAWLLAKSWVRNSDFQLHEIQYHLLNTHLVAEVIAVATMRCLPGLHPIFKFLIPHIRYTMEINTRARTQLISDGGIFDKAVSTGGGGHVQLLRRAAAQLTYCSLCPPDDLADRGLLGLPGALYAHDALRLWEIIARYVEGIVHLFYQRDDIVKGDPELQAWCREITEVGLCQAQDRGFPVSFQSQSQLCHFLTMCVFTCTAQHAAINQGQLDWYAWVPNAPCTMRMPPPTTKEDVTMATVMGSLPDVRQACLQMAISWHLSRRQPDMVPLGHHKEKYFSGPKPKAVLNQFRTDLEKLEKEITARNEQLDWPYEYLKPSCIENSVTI
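Purified human 12hLO (150 nM final) in 25 mM Hepes, 0.01% Triton X-100, pH 7.0 was preincubated 15 min at room temperature with compound. Then 40 uM arachidonic acid was added, 30 min. Hydroperoxide was read by Fe-XO absorbance ratio 573/405 nm.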
Hits are given with their value; i = inactive; ? = inconclusive; nt = no result given; [ ] = another dose, or the depositor's remark. This is one part of a sample in which hits are shown more often than they occur. Unless noted, calls follow the shape of the dose curve; as a rule, active = well fitted curve in the direction sought with a large enough effect; inconclusive = small, poorly fitted or top-dose-only effect, or another doubt; inactive = no such curve, though single readings can be large; an effect the other way counts as inactive or inconclusive.

SMILES	HT1080 IDH1KD tx	TDP1 cell noCPT	TDP1 cell CPT	HT1080-NT tox	IL-1B inflam inh	ALOX12 inh
COC(=O)c1c(NC(=O)C2COc3ccccc3O2)sc2c1CCN(Cc1ccccc1)C2 (stereo not drawn)	i	21µM	16µM	i	i	i
COc1ccc(OC)c(-c2noc(CSc3nnc(C)n3-c3cccc(C)c3)n2)c1	nt	nt	nt	nt	nt	i
O=S(=O)(Nc1ccc(-c2ccc(N3CCCC3)nn2)cc1)c1ccc(OC(F)(F)F)cc1	nt	?	15µM	nt	nt	i
O=C(C#Cc1ccccc1)N[C@H]1CC[C@@]23CCCN2C(=O)CCC[C@H]3[C@H]1Cc1ccccc1	nt	nt	nt	nt	nt	i
O=C(N/N=C/c1cn(-c2ccccc2)nc1-c1cc2ccccc2o1)c1ccncc1	?	18µM	26µM	?	?	i
O=[N+]([O-])c1ccc2nc(CN3CCCCC3)[nH]c2c1	i	i	i	i	i	i
COc1ccc(OC)c(CCNC(=O)CS(=O)(=O)Cc2nc(-c3ccccc3Cl)oc2C)c1	i	?	?	i	-52	i
Cc1cc(N2CCC(C)CC2)nc2ccc(NC(=O)c3ccc(N(C)C)cc3)cc12	nt	nt	nt	nt	nt	i
O=C(CN1CCCc2nc(C3CC3)ncc2C1=O)NCCN1CCOCC1	nt	nt	nt	nt	nt	i
Cc1nc2cc(F)cc(C(=O)NCCCN(C)C(C)C)c2nc1C	nt	nt	nt	nt	nt	i
CCCCn1c(=O)[nH]c(=O)c2c1nc(CN1CCN(S(=O)(=O)c3ccc(F)cc3)CC1)n2CC	nt	nt	nt	nt	nt	i
CSc1cccc(NC(=O)c2csc3c2CCCC3)c1	nt	nt	nt	nt	nt	i
Cc1cc(N2CCN(C)CC2)ccc1NC(=O)c1cccc(S(=O)(=O)N2CCc3ccccc3C2)c1	i	18µM	23µM	?	-103	i
COc1ccc(N(CC(=O)Nc2ccccc2F)S(=O)(=O)c2ccc(C)c([N+](=O)[O-])c2)cc1	i	23µM	?	i	i	i
CC1(C)COCN1S(=O)(=O)c1ccc(C(=O)Nc2nnc(-c3ccc(Cl)s3)o2)cc1	2.8µM	4.5µM	4µM	?	i	nt
OC[C@@H]1CN(Cc2ccc(-c3ccccc3)cc2)C[C@H](n2cnc3c(NC4CCC4)ncnc32)O1	16µM	4.1µM	4.1µM	13µM	i	?
CCCC(=O)NC(Nc1cccc(C(F)(F)F)c1)C(Cl)(Cl)Cl (stereo not drawn)	?	20.6µM	?	?	i	i
COc1ccc(Cl)cc1C(=O)N1CCN(Cc2cc(=O)n3ccsc3n2)CC1	nt	nt	nt	nt	nt	i
O=C(Nc1ccccc1Cl)c1cc(C2CCCN(C(=O)c3ccccc3)C2)on1 (stereo not drawn)	i	?	18µM	?	i	i
COC(=O)CNC(=O)C(c1ccccc1)c1ccccc1	nt	nt	nt	nt	nt	i
Cc1ccc(-c2noc(CSc3nnc(Cc4ccccc4)n3-c3cccc(C)c3)n2)cc1	?	18.4µM	?	i[9.24 µM]	?	i
O=[N+]([O-])c1ccc(NC(=S)N/C(=N/CS(=O)(=O)c2ccccc2)c2ccccc2)cc1	i	23µM	?	i	i	?
Cc1nc2cc(NC(=O)COc3ccc(Cl)cc3Cl)ccc2o1	nt	nt	nt	nt	nt	i
CCOc1ccc2cc(/C=C/C(=O)c3ccco3)c(Cl)nc2c1	i	21µM	?	i	?	i
O=C1CN(C(=O)c2ccccc2)c2ccccc2N1	i	i	i	i	i	i
SMILES	HT1080 IDH1KD tx	TDP1 cell noCPT	TDP1 cell CPT	HT1080-NT tox	IL-1B inflam inh	ALOX12 inh
CCOc1cccc(/C=N/NC(=S)Nc2ccccc2[N+](=O)[O-])c1O	16.4µM	8.2µM	9.2µM	?	i	i
NC(c1csc(NC(=O)Nc2ccccc2)n1)C1CCCCC1 (stereo not drawn)	?	15µM	?	?	?	i
CCOC(=O)N1CCC2CC1c1cc(-c3cccc(OC)c3)ccc12 (stereo not drawn)	i	?	?	i	i	i
c1coc(-c2nc3nc4ccccc4nc3n2CC2CCCO2)c1 (stereo not drawn)	i	?	i	i	i	i
COCCC1(NC(=O)c2ccccc2)CCN(Cc2cn[nH]c2-c2cccs2)CC1	nt	nt	nt	nt	nt	i
COc1ccc2cc(C(C)C(=O)Nc3cccc4cccnc34)ccc2c1 (stereo not drawn)	nt	nt	nt	nt	nt	i
COc1ccc(-c2noc(CSc3nnc(-c4ccco4)n3C3CCCCC3)n2)cc1OC	nt	nt	nt	nt	nt	i
COc1ccc(C2C(C(=O)c3cccs3)=C(O)C(=O)N2Cc2cccnc2)cc1OC (stereo not drawn)	i	i	i	i	i	?
O=C(NCc1ccccc1Cl)c1ccc(-c2ccccc2)cc1	i	?	i	i	i	i
O=C(Nc1ccc(O)cc1)c1ccc(NC(=O)c2cccs2)cc1	23µM	?	?	9.2µM	i	i
C#CCNC(=O)c1ccccc1NC(=O)c1cccc2cccnc12	nt	nt	nt	nt	nt	i
C=CCc1cc(/C=C(/C#N)c2nc3cc(C)c(C)cc3[nH]2)cc(OC)c1OC	nt	nt	nt	nt	nt	i
O=C(Nc1ccccc1Cc1ccccc1)c1ccccc1NS(=O)(=O)c1ccc(Cl)s1	?	3.66µM	4.61µM	16.4µM	i	?
Cc1ccc(F)c(NC(=O)CCN=C2NS(=O)(=O)c3ccccc32)c1	nt	nt	nt	nt	nt	i
O=C(Nc1ccc(S(=O)(=O)N2CCOCC2)cc1)c1cccc([N+](=O)[O-])c1	i	i	?	i	i	i
Cc1cccc(Nc2c3c(nc4ccccc24)CCC3)c1	21µM	18µM	15µM	15µM	nt	?
Cc1ccc(C)c(OCCn2cc(C(=O)C(F)(F)F)c3cc(Br)ccc32)c1	nt	nt	nt	nt	nt	i
O=C(O)C(Sc1ccc(F)c(Cl)c1)c1ccccc1 (stereo not drawn)	nt	nt	nt	nt	nt	i
CCCc1n[nH]c(=S)n1Cc1ccco1	i	i	i	i	i	i
N#Cc1c(NC(=O)CN2CCNC(=O)C2)sc2c1CCCCC2	nt	nt	nt	nt	nt	i
CC(C)(C)C(=O)Nc1nc2c(s1)CN(Cc1ccccc1)CC2	i	18µM	?	i	i	i
COCc1nn2c3c(cnc2c1-c1ccccc1)C(=O)CC(c1ccccc1)C3 (stereo not drawn)	nt	nt	nt	nt	nt	i
COc1cc(-c2nnc(-c3ccc(S(=O)(=O)c4ccccc4)cc3)o2)cc(OC)c1OC	i	12µM	12µM	i	i	?
C[C@@H](CSc1ccc(Br)cc1)CN1CC[C@H](O)CCC1=O	i	12.6µM	12.6µM	i	i	i
CC(C)C(=O)NCCNC(=O)C1(c2ccccc2)CCC1	nt	nt	nt	nt	nt	i
O=C(Nc1ccc(F)cc1F)NC1CCN(Cc2c(F)cccc2Cl)CC1	?	20.6µM	?	i	nt	i
